Reference: PubChem BioAssay (NCATS)
Where “and” joins values, the source holds several entries; their conditions need not be identical. Equal entries are not always repeated. Inconclusive results are not listed. Calls of active or inactive are those of the source. The call rests on the fitted dose curve; in most records, active means well fitted curve in the direction sought with a large enough effect; inconclusive means small, poorly fitted or top-dose-only effect, or another doubt; inactive means no such curve, though single readings can be large; an effect the other way counts as inactive or inconclusive.

How the values were obtained:
[1] = Viability qHTS for spleen associated tyrosine kinase inhibitor (SYKi) naive MV4-11 cells (AID 1963823); further: nearly all actives have a fitted effect of over 40% in size; further: potency means the concentration at half of the fitted maximal effect
How it was run: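 SYK inhibitor-naive MV4-11 cells, 500 per well, exposed to compounds for 72 hr at 37 C, 5% CO2. Viability read as CellTiter-Glo luminescence after 10 min at room temperature.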

[2] = Quantitative highthroughput screen to assess conditional lethalithy of NOMO1 cells grown in RPMI1640 with dialyzed fetal bovine serum (RPMI+ds) (AID 1963877); further: nearly all actives have a fitted effect of over 30% in size; further: potency means the concentration at half of the fitted maximal effect;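 on Viability: series mostly up to about 46 µM; 100% = DMSO control wells and 0% = empty wells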
How it was run: (§1)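 Each medium arm—HPLM with 10% dialyzed FBS, or RPMI1640 with 5 mM glucose and 10% untreated or dialyzed FBS—was screened against an 11-point, 3-fold compound titration for 48 h at 37 °C, with CellTiter-Glo luminescence as endpoint.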

[3] = Quantitative highthroughput screen to assess conditional lethalithy of NOMO1 cells grown in Human Plasma-Like Medium with dialyzed fetal bovine serum (HPLM+ds) (AID 1963878); further: nearly all actives have a fitted effect of over 35% in size; further: potency means the concentration at half of the fitted maximal effect;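 on Viability: 100% = DMSO wells and 0% = empty wells on each plate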
How it was run: as §1

[4] = Quantitative highthroughput screen to assess conditional lethalithy of P12 Ichikawa cells grown in Human Plasma-Like Medium with dialyzed fetal bovine serum (HPLM+ds) (AID 1963879); conditions: Potency: viability; further: nearly all actives have a fitted effect of over 35% in size; further: potency means the concentration at half of the fitted maximal effect; on Viability: series mostly up to about 46 µM
How it was run: as §1

[5] = Quantitative highthroughput screen to assess conditional lethalithy of P12 Ichikawa cells grown in RPMI1640 with dialyzed fetal bovine serum (RPMI+ds) (AID 1963880); conditions: Potency: P12-Ichikawa viability; further: nearly all actives have a fitted effect of over 35% in size; further: potency means the concentration at half of the fitted maximal effect;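 on Viability: 100% = DMSO wells and 0% = empty wells on each plate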
How it was run: as §1

[6] = Quantitative highthroughput screen to assess conditional lethalithy of P12 Ichikawa cells grown in RPMI1640 with untreated serum (RPMI+s) (AID 1963881); conditions: Potency: viability; further: nearly all actives have a fitted effect of over 35% in size; further: potency means the concentration at half of the fitted maximal effect;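 on Viability: series mostly up to about 46 µM; 100% = DMSO wells and 0% = empty wells without cells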
How it was run: as §1

[7] = Quantitative highthroughput screen to assess conditional lethalithy of SEM cells grown in Human Plasma-Like Medium with dialyzed fetal bovine serum (HPLM+ds) (AID 1963882); further: nearly all actives have a fitted effect of over 35% in size; further: potency means the concentration at half of the fitted maximal effect; on Viability: series mostly up to about 46 µM
How it was run: as §1

[8] = Quantitative highthroughput screen to assess conditional lethalithy of SEM cells grown in RPMI1640 with unreated serum (RPMI+s) (AID 1963883); further: nearly all actives have a fitted effect of over 35% in size; further: potency means the concentration at half of the fitted maximal effect;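 on Viability: 100% = DMSO wells and 0% = empty wells without cells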
How it was run: as §1

[9] = Quantitative highthroughput screen to assess conditional lethalithy of SEM cells grown in RPMI1640 with dialyzed fetal bovine serum (RPMI+ds) (AID 1963884); further: nearly all actives have a fitted effect of over 35% in size; further: potency means the concentration at half of the fitted maximal effect;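 on Viability: series mostly up to about 46 µM; 100% = DMSO control wells and 0% = empty wells without cells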
How it was run: as §1

[10] = Cellular viability qHTS for adrenocortical cancer (ACC) cell line SW-13 (AID 1963989); conditions: SW-13 ACC cells viability, CellTiter-Glo, 48 h; activity (max response): stronger effect = lower value; further: nearly all actives have a fitted effect of over 65% in size; further: potency means the concentration at half of the fitted maximal effect;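 on activity (max response): cells grown in serum-free medium with ITS supplement; on the % scale 0 is the no-effect control and ±100 the full control effect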
How it was run: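 48 h treatment, SW-13 in ITS/DMEM serum-free; doses up to 46 uM; readout CellTiter-Glo luminescence; curve fit four-parameter logistic.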

[11] = Cellular viability qHTS for adrenocortical cancer (ACC) cell line NCI-H295R (AID 1963990); further: nearly all actives have a fitted effect of over 60% in size; further: potency means the concentration at half of the fitted maximal effect;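 on activity change, negative = viability loss: 0% = DMSO only wells and -100% = full killing with cytotoxic reference compound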
How it was run: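 Compound titrations (up to 46 uM final) are applied to NCI-H295R cultures for 48 h at 37C. Viable cell number is estimated by CellTiter-Glo signal, normalised to DMSO and doxorubicin controls.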

[12] = Quantitative highthroughput screen to assess conditional lethalithy of NOMO1 cells grown in RPMI1640 with untreated serum (RPMI+s) (AID 1963876)
How it was run: as §1

C[C@]12C=CC(=O)C=C1CC[C@@H]1[C@@H]2C(=O)C[C@@]2(C)[C@H]1CC[C@]2(O)C(=O)CO
inactive: Potency [1] | Potency [2] | Potency [3] | Potency [4] | Potency [5] | Potency [6] | Potency [7] | Potency [8] | Potency [9] | activity (max response) [10] -14.6% and 1.01% | Potency [11]

NC(=O)c1ccc2[nH]ccc2c1
active: Potency [9] 18.7 µM
inactive: Potency [1] | activity (max response) [10] -8.13% | Potency [11]

Cc1cccc(Nc2nc(-c3ccncc3)cs2)c1
active: Potency [1] 8.2 µM | Potency [5] 18.7 µM | Potency [11] 25.1 µM
inactive: Potency [2] | Potency [3] | Potency [4]

NC(=O)Nc1cc(-c2ccc(CN3CCOCC3)cc2)sc1C(N)=O
inactive: activity (max response) [10] -17.8%
active: Potency [1] 0.209 µM | Potency [4] 0.118 µM | Potency [5] 0.118 µM | Potency [6] 0.118 µM | Potency [7] 0.132 µM | Potency [8] 0.118 µM | Potency [9] 0.105 µM | Potency [11] 5.01 µM

COC1=C(OC)C(=O)C(CCCCCCCCCCO)=C(C)C1=O
inactive: Potency [4] | Potency [7]
active: Potency [1] 10.6 µM | Potency [10] 4.11 µM and 25.1 µM | Potency [11] 2.91 µM and 5.01 µM

COc1cc2nc(N3CCN(C(=O)c4ccco4)CC3)nc(N)c2cc1OC
inactive: activity (max response) [10] -8.85%
active: Potency [1] 10.3 µM | Potency [3] 13.2 µM | Potency [4] 16.6 µM | Potency [7] 9.35 µM | Potency [8] 10.5 µM | Potency [9] 7.43 µM

N[C@@H](Cc1ccc(O)cc1)C(=O)O
inactive: viability (% of control) [1] 88.5% [at 9.25 µM] | activity (max response) [10] 7.19%

Cc1ccc(Nc2nccc(N(C)c3ccc4c(C)n(C)nc4c3)n2)cc1S(N)(=O)=O
active: Potency [1] 0.742 µM | Potency [8] 14.8 µM | Potency [9] 14.8 µM
inactive: activity (max response) [10] -20.1% | Potency [11]

C[C@]1(CO)CN(c2cc(C(=O)Nc3ccc4c(c3)-c3c(c(C(N)=O)nn3-c3ccc(F)cc3)CC4)c(Cl)cn2)C[C@@]1(C)CO
active: Potency [1] 3.66 µM | Potency [4] 16.6 µM | Potency [6] 16.6 µM | Potency [7] 18.7 µM | Potency [9] 18.7 µM

C=CC(=O)Nc1cccc(Oc2nc(Nc3ccc(N4CCN(C)CC4)cc3)ncc2Cl)c1
inactive: Potency [3]
active: Potency [1] 0.206 µM | Potency [2] 5.9 µM | Potency [7] 2.35 µM | Potency [8] 0.833 µM | Potency [9] 1.87 µM

CCN1CCC(n2cc(CNc3cc(Cl)c4ncc(C#N)c(Nc5ccc(F)c(Cl)c5)c4c3)nn2)CC1
active: Potency [1] 13 µM | Potency [4] 4.18 µM | Potency [6] 18.7 µM | Potency [7] 18.7 µM | Potency [8] 3.32 µM | Potency [9] 13.2 µM

CC(C)C[C@H](NC(=O)[C@@H](O)[C@H](N)Cc1ccccc1)C(=O)O
active: Potency [2] 20.9 µM
inactive: Potency [1] | activity (max response) [10] 9.42% | Potency [11]

C[C@H]1COc2c(N3CCN(C)CC3)c(F)cc3c(=O)c(C(=O)O)cn1c23
active: Potency [2] 23.5 µM | Potency [4] 8.33 µM | Potency [6] 4.18 µM | Potency [8] 13.2 µM | Potency [9] 1.32 µM
inactive: Potency [1] | Potency [11]

CCOC(=O)C1=C[C@]2(CC)CCCN3CCc4c(n1c1ccccc41)[C@@H]32
inactive: Potency [4] | Potency [7] | Potency [9]
active: Potency [1] 13.3 µM

CC(C(=O)O)c1ccc2c(c1)[nH]c1ccc(Cl)cc12 (configuration not stated)
inactive: Potency [1] | activity (max response) [10] -19.1%

CN(C[C@@H]1COCCO1)S(=O)(=O)Nc1ccc2ccc3ncc(-c4cnn(C)c4)cc3c(=O)c2c1
active: Potency [1] 0.296 µM | Potency [8] 0.418 µM | Potency [9] 0.662 µM

CC(=O)OC[C@@H]1O[C@@H](n2ccc(=O)[nH]c2=O)[C@H](OC(C)=O)[C@H]1OC(C)=O
inactive: Potency [1] | Potency [5] | Potency [6] | Potency [7] | Potency [9] | activity (max response) [10] -1.19% | Potency [11]

Clc1cccc(-c2nnnn2Cc2cccnc2)c1Cl
active: Potency [4] 7.43 µM | Potency [6] 1.32 µM
inactive: Potency [1]

C[C@]1(c2nc3c(C(N)=O)cccc3[nH]2)CCCN1
inactive: Potency [1] | Potency [4] | Potency [7] | activity (max response) [10] 7.65% | Potency [11]

O=C(NCCS(=O)(=O)c1ccc(C(F)(F)F)cn1)c1ccc(Cl)cc1
inactive: Potency [1] | Potency [2] | Potency [3] | Potency [4] | Potency [5] | Potency [6] | Potency [7] | Potency [8] | Potency [9] | Potency [11]

CCC(=O)O[C@]1(C(=O)SCF)[C@H](C)C[C@H]2[C@@H]3C[C@H](F)C4=CC(=O)C=C[C@]4(C)[C@@]3(F)[C@@H](O)C[C@@]21C
active: Potency [1] 3.3 nM and 8.3 nM
inactive: Potency [12] | activity (max response) [10] 0.482% and -2.88% | Potency [11]

C1CCC(C(CC2CCCCN2)C2CCCCC2)CC1 (configuration not stated)
active: Potency [1] 2.95 µM | Potency [2] 23.5 µM | Potency [7] 14.8 µM | Potency [8] 11.8 µM | Potency [11] 7.08 µM

O=C(Nc1nc2cccc(-c3ccc(CN4CCS(=O)(=O)CC4)cc3)n2n1)C1CC1
active: Potency [1] 2.59 µM and 5.25 µM | Potency [3] 23.5 µM | Potency [10] 25.1 µM | Potency [11] 28.2 µM

COC(=O)Nc1nc2ccc(C(=O)c3ccccc3)cc2[nH]1
active: Potency [1] 0.332 µM | Potency [4] 1.05 µM | Potency [5] 1.87 µM | Potency [6] 0.332 µM | Potency [10] 130 nM and 316 nM | Potency [11] 103 nM and 141 nM

CC1(C)CCC(C)(C)c2cc(NC(=O)c3ccc(C(=O)O)cc3)ccc21
inactive: Potency [1] | Potency [2] | Potency [4] | Potency [6] | Potency [7] | Potency [9] | activity (max response) [10] -9.24% | Potency [11]

Cn1ncc(NC(=O)c2nc(-c3c(F)cccc3F)sc2N)c1N1CC[C@@H](N)[C@H](F)CC1
active: Potency [1] 0.235 µM | Potency [10] 25.1 µM

C[C@@H](Oc1cc(-n2cnc3ccc(CN4CCN(C)CC4)cc32)sc1C(N)=O)c1ccccc1C(F)(F)F
active: Potency [1] 0.0209 µM | Potency [5] 0.0332 µM | Potency [6] 0.0332 µM | Potency [8] 0.0332 µM | Potency [10] 0.0501 µM

CSCC[C@H](NC(=O)[C@H](Cc1c[nH]c2ccccc12)NC(=O)CCNC(=O)OC(C)(C)C)C(=O)N[C@@H](CC(=O)O)C(=O)N[C@@H](Cc1ccccc1)C(N)=O
inactive: Potency [1] | activity (max response) [10] 1.93%

CC[C@]1(O)C[C@H]2CN(CCc3c([nH]c4ccccc34)[C@@](C(=O)OC)(c3cc4c(cc3OC)N(C=O)[C@H]3[C@@](O)(C(=O)OC)[C@H](OC(C)=O)[C@]5(CC)C=CCN6CC[C@]43[C@@H]65)C2)C1
active: Potency [1] 0.0118 µM | Potency [2] 0.0662 µM | Potency [4] 0.0264 µM | Potency [5] 0.0418 µM | Potency [7] 0.0332 µM | Potency [9] 0.0469 µM | Potency [10] 8.2 nM and 28.2 nM | Potency [11] 146 nM and 1.78 µM

Cn1cc(C2=C(c3c4n(c5ccccc35)CCC(CN)C4)C(=O)NC2=O)c2ccccc21 (configuration not stated)
inactive: activity (max response) [10] -20.5% | activity change, negative = viability loss [11] -2.33% [at 9.17 µM]
active: Potency [1] 2.15 µM | Potency [2] 18.7 µM | Potency [7] 10.5 µM | Potency [8] 10.5 µM | Potency [9] 11.8 µM

C[C@]12C=CC(=O)C=C1CC[C@H]1[C@@H]3C[C@@H](O)[C@](O)(C(=O)CO)[C@@]3(C)C[C@H](O)[C@@]12F
inactive: Potency [1] | activity (max response) [10] 4.79%

Cc1cccc(-c2[nH]c(CNc3ccccc3F)nc2-c2ccc3ncnn3c2)n1
inactive: activity (max response) [10] -16.8% | Potency [11]
active: Potency [1] 13 µM
